G9a block: qHTS Assay for Inhibitors of Histone Lysine Methyltransferase G9a; Potency, µM (titrated, usually from 102 µM), for the others: at the top dose activity, negative = inhibition, usual class: inhibitors; G9a H3K9 monomethylation, AlphaScreen, 2 h; 8.8% of 350,000 active; also: % is scaled to controls: 0 for no effect and ±100 for the full control effect; nearly all actives have a fitted effect of over 75% in size
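Using a bead-based AlphaScreen, monomethylated H3K9 product from 2 h room-temperature reactions (G9a 20 nM, peptide 500 nM, SAM 20 uM) was detected with 0.5 ug/mL rabbit anti-H3K9me1 antibody.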
HP1b chromo inh: HTS for Inhibitors of HP1-beta Chromodomain Interactions with Methylated Histone Tails. Potency, µM (series often up to 114 µM), without a hit: top-dose activity change, negative = inhibition, hits mostly inhibitors. AlphaScreen HP1-beta / biotin-H3K9me3 peptide binding. AID 540317, 2011. 0.56% of 390,000 active; also: nearly all actives have a fitted effect of over 70% in size
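HP1-beta protein (50 nM final) preincubated 30 min at room temperature with biotinylated H3(1-18)K9me3 peptide (50 nM) in PBS pH 7.4, 0.01% Tween-20, then compound added for 30 min. AlphaScreen streptavidin donor/nickel chelate acceptor beads (10 ug/mL final), 30 min dark, luminescence read.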
BAZ2B inh: qHTS Assay for Inhibitors of BAZ2B | AID 504333, 2011 | AlphaScreen BAZ2B-H3K14Ac peptide displacement | Bromodomain adjacent to zinc finger domain protein 2B (Homo sapiens), Q9UIF8 | Potency, µM (doses to about 114 µM), without a hit: at the top dose activity change, negative = inhibition, hits mostly inhibitors | 4.4% of 360,000 active; also: % is scaled to controls: 0 for no effect and ±100 for the full control effect; nearly all actives have a fitted effect of over 60% in size
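Compounds, titrated to a top concentration of 110 uM, were incubated 30 min at room temperature with preformed BAZ2B/acetyl-K14 H3 peptide complex (50 nM each). Proximity signal was measured by AlphaScreen after 20 min with beads.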
PLK1 PBD block: qHTS for Inhibitors of PLK1-PDB (polo-like kinase 1 - polo-box domain): Primary Screen; 2.8% of 360,000 active; Plk1 PBD binding of FITC phosphopeptide, fluorescence polarization; Serine/threonine-protein kinase PLK1 (Homo sapiens), P53350; AID 720504, 2013; Potency, µM, for inactives: max response, negative = inhibition, most hits filed as inhibitors; also: series mostly up to about 57 µM; % is scaled to controls: 0 for no effect and ±100 for the full control effect; nearly all actives have a fitted effect of over 65% in size
Target sequence (P53350 whole entry, looked up, the tested form may be a part): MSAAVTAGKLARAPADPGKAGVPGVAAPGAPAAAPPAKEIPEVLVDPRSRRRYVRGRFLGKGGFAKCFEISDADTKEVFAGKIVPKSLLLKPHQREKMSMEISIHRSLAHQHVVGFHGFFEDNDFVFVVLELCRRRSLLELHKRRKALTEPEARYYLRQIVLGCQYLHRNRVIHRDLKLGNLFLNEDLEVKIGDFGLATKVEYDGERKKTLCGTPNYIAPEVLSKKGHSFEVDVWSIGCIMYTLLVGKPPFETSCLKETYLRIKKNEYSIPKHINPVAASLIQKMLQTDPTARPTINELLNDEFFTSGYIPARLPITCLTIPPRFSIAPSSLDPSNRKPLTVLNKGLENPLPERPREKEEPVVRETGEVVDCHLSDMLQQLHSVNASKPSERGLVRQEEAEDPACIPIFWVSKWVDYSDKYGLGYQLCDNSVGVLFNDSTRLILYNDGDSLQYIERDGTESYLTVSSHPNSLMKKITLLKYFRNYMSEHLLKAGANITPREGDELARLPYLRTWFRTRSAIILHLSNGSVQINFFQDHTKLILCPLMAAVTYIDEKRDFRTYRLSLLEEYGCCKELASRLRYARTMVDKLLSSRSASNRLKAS
JMJD2A Tudor: qHTS Assay for Inhibitors of JMJD2A-Tudor Domain | Lysine-specific demethylase 4A (Homo sapiens), O75164 | AlphaScreen JMJD2A-Tudor / H3K4me3 peptide binding | Potency, µM (series often up to 114 µM), for inactives: top-dose activity change, negative = inhibition, usual class: inhibitors | 4.4% of 390,000 active; also: % is scaled to controls: 0 for no effect and ±100 for the full control effect; nearly all actives have a fitted effect of over 50% in size
Sfp PPTase inh: qHTS Assay for Inhibitors of Bacillus subtilis Sfp phosphopantetheinyl transferase (PPTase); Biochemical Sfp PPTase activity, qHTS; Potency, µM, without a hit: largest response in the series, negative = inhibition, actives largely listed as inhibitors; 3.5% of 310,000 active;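 also: the enzyme is Sfp with the accession as filed and its product quenches rhodamine fluorescence; 0% = enzyme reaction without inhibitor and -100% = no enzyme wells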
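After 15 min at room temperature with compound, 15 nM Sfp received 5 uM rhodamine-CoA plus 12.5 uM BHQ-2-ybbR (50 mM Hepes pH 7.6, 10 mM MgCl2). Rate came from the fluorescence difference over 30 min, ex 525/em 598 nm.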
* hit, by the source's call; ? = inconclusive; nt = no result shown; ! = repeats disagree; [ ] = remark or other dose. Only some compounds are listed: those with a hit (about 12% of all), similar ones and a draw of the others. Calls follow the shape of the dose curve; as a rule, active = well fitted curve in the direction sought with a large enough effect; inconclusive = small, poorly fitted or top-dose-only effect, or another doubt; inactive = no such curve, though single readings can be large; an effect the other way counts as inactive or inconclusive. Potency is read from the fitted curve at half-maximal effect.

SMILES | G9a block | HP1b chromo inh | BAZ2B inh | PLK1 PBD block | JMJD2A Tudor | Sfp PPTase inh
Cc1cc(N/N=C/c2ccccc2)nc(N)n1 | ? | 49% | -17% | -22% | -18%[11.4 µM] | 6%
CC1=NN(c2ccccc2)C(=O)/C1=C/N(C)C | nt | 31% | ? | -10% | -11% | -3%
COc1ccc(N=C(C)C2=C(O)COC2=O)cc1 | 6.3µM* | 35% | -19% | -4% | -14% | 7%
Cn1c(=O)[nH]c(=O)c2c1nc(Br)n2C/C=N/NC(=O)c1ccccc1 | 0% | 27% | 0% | 4% | 2% | 4%
Cc1nn(C)c(C)c1N1C(=O)c2cccc3c(N)ccc(c23)C1=O | -8% | 45% | 8% | 2.7µM* | 9% | -1%
c1ccc(Nc2ccccn2)cc1 | 6%[59 µM] | ? | 1% | 24µM* | 22µM* | 6%
CCC1=NN2C(=N)/C(=C\c3cccn3-c3ccc(C)c(C)c3)C(=O)N=C2S1 | -33% | 14% | -22% | ? | ? | -23%
O=C(c1ccncc1)N1CCC2(CCN(Cc3nccs3)CC2)CC1 | 39%[12.7 µM] | nt | nt | nt | nt | 2%
CCc1ccccc1NC(=O)CC(=O)Nc1ccccc1CC | nt | 54% | 11% | -9% | 2% | 14%
COc1cc2ccccc2cc1C(=O)N(CCN(C)C)c1nc2c(OC)ccc(OC)c2s1 | 45µM* | ? | ? | ? | 40µM* | -25%
CCOC(=O)Nc1sc(C)c(C)c1C(=O)OCC | 42% | 70% | 26% | -11% | 22% | -28%
CN(C(=O)COC(=O)C1COc2ccccc2O1)c1c(N)n(Cc2ccccc2)c(=O)[nH]c1=O (stereo not given) | 45µM* | 22% | -1% | 2% | -15% | nt
NC(=S)NN=C1c2ccccc2-c2cc(Br)ccc21 | nt | ? | nt | -5% | ? | nt
Cn1sc2ccccc2c1=O | nt | nt | nt | 4.7µM* | nt | nt
O=c1[nH]c(CN2CCc3ccccc3C2)nc2ccccc12 | ? | 34% | -5% | -11% | -26% | -17%
Cc1ccc(NC(=O)CCC(=O)NNC(=O)/C=C/C(=O)O)c(C)c1 | 10µM* | 21% | -36% | -6% | ? | -9%
Cc1ccc(CCNC(=O)c2c3c(nc4ccccc24)C(=O)N(C2CCCCC2)C3)cc1 | 4%[59 µM] | 34% | -10% | nt | -16% | nt
COc1ccc(N2CCN(C(=O)C3CCN(C(=O)c4ccc([N+](=O)[O-])cc4)CC3)CC2)cc1 | -12% | 8% | -22% | 4% | -18% | 14%
CN(Cc1ccccc1)C(=O)c1ncn2c1C(=O)N(C)CC2 | nt | nt | nt | -3% | nt | nt
COC(=O)C1=C(C)N(c2cc(Cl)cc(Cl)c2)C(=O)C1 | 45µM* | 11% | -4% | -20% | -20% | 3%
COCCN(CCOC)C(=O)C12CCC(C)(C(=O)C1)C2(C)C (stereo not given) | 50µM* | 10% | -5% | -4% | -10% | 12%
COc1cc(C2SC(C)C(=O)N2CCc2ccccc2)cc(OC)c1OC (stereo not given) | 50µM* | 31% | -3% | -18% | -7% | -6%
COc1ccc(NC(C)=O)cc1NC(C)C(=O)Nc1ccc(F)c(F)c1F (stereo not given) | 50µM* | 36% | -11% | -7% | -17% | 3%
CCc1nnc(NC(=O)c2ccc(S(=O)(=O)N3CCCC3)cc2)s1 | 7% | 36% | 1% | 0% | 14% | 23%
COc1ccc(C)cc1NC(=O)Nc1ccccc1 | ? | 7% | -1% | -8% | -24% | -12%
SMILES | G9a block | HP1b chromo inh | BAZ2B inh | PLK1 PBD block | JMJD2A Tudor | Sfp PPTase inh
N#CC1=C(Nc2ccccc2Cl)SC(c2ccccc2O)NC1=O (stereo not given) | 14%[2.33 µM] | 4% | -2% | ? | ? | 13µM*
COCCN(C(=O)CSCC(=O)Nc1cccc(C)c1)c1c(N)n(Cc2ccccc2)c(=O)[nH]c1=O | 11%[2.33 µM] | 35% | 10% | -1% | -1% | nt
CCOC(=O)C1=C(C)NC(C)=C(C(=O)OCC)C1c1c(F)c(F)c(F)c(F)c1F | 37%[59 µM] | nt | nt | nt | nt | nt
COC(=O)c1ccccc1CSc1nsc(/C=C/N(C)C)c1C#N | 0%[2.33 µM] | ? | 45µM* | 9.5µM* | 50µM* | 16µM*
O=C(NCc1ccccc1Cl)C1CCN(S(=O)(=O)c2ccc(N3CCCC3=O)cc2)CC1 | 10% | 7% | -7% | 12µM* | ? | 9%
CCC(Oc1ccccc1)C(=O)Nc1nnc(S(=O)(=O)N(CC)CC)s1 (stereo not given) | -26%[59 µM] | 22% | -17% | nt | ? | nt
Cc1ccc2[nH]c(=O)c(CN(Cc3cccs3)Cc3nnnn3Cc3ccco3)cc2c1 | nt | 5%[57 µM] | nt | nt | ? | nt
Nc1ncc(S(=O)(=O)N2CCN(c3ccccc3)CC2)cn1 | 6%[59 µM] | 8%[57 µM] | -13% | nt | -34% | nt
NNc1cc(C(=O)O)ccc1Cl | nt | ? | ? | ? | 25µM* | ?
N#Cc1ccccc1Cn1c(=O)n(-c2ccc(F)c(Cl)c2)c(=O)c2sccc21 | -38%[59 µM] | 46% | 3% | nt | -4% | nt
COc1cccc(NC(=S)NC(=O)/C=C/c2ccco2)c1 | 45µM* | -12% | 50µM* | -26% | ? | -13%
Cc1cc(-c2ccc(S(=O)(=O)N3CCN(c4ccc(Cl)cc4)CC3)s2)on1 | 2%[59 µM] | 29% | 2% | nt | 1% | nt
CCc1nn(C(C)C(=O)N2CCN(c3cccc(C(F)(F)F)c3)CC2)c(=O)c2cc3occc3n12 (stereo not given) | -30%[59 µM] | 9% | ? | nt | ? | nt
Cn1c(N)nc2nc[nH]c2c1=S | nt | 46% | nt | -6% | 40µM* | nt
CCOC(=O)CNc1ccc2c(c1)OCO2 | ? | -13% | ? | -10% | -34% | 20µM*
COc1cc2c(cc1OC)CN(C1CC(=O)N(c3c(C)cccc3C)C1=O)CC2 (stereo not given) | 79µM* | 7% | -23% | -15% | -32% | 6%
COc1ccc(N2CCN(C(=O)C(C)n3nc(C)c4sc5ccccc5c4c3=O)CC2)cc1 (stereo not given) | ? | 3% | -21% | nt | -34% | nt
CCCc1cc(=O)oc2cc(OCc3nn[nH]n3)ccc12 | ? | 58% | -4%[57.1 µM] | -4% | -33% | 11%
O=C(OCC#CCSc1nnc(-c2ccc(F)cc2)o1)c1ccc(F)cc1 | nt | nt | nt | nt | 57% | nt
CN(CC(=O)Nc1ccccc1Cl)C(=O)CN1C(=O)NC(c2ccccc2)(c2ccccc2)C1=O | -5%[2.33 µM] | 36% | 4% | 2% | -12% | nt

Screening results as filed in PubChem.
